Source: PubChem BioAssay AID1852 (Sanford-Burnham Center for Chemical Genomics, 2009)
The campaign covered roughly 2,500 compounds. About 1,100 (44%) were called active.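 Rule for the calls: active = inhibition above 50% at 4 µM in the single-point screen; inactive = inhibition of 50% or less.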 The set was probably picked from earlier hits. This is one part of the list.

experiment: TNF-a-driven NF-kB reporter inhibitors, primary screen, selectivity assay for NOD1/NOD2 signaling inhibitor project, cell-based, HEK293T NF-kB-Luc, luminescence (AID 1852); conditions: TNF-a induced, 14 h, at 4 µM, stronger effect = higher value

inhibition, inactive:
COc1ccc(/C=N/NC(=O)c2ccc(Br)o2)cc1Cn1cc([N+](=O)[O-])cn1 -16%
Cc1nc([N+](=O)[O-])c(Br)n1CC(=O)c1ccc2ccccc2c1 25.6%
CCOC(=O)N1CCN(C(=O)c2ccc(Cn3c(=S)[nH]c4ccc(Br)cc4c3=O)cc2)CC1 43.2%
Cc1ccc(O)c(N=Cc2cc(Cc3ccccc3)cc([N+](=O)[O-])c2O)c1 -1.6%
CCOc1ccc(/C=N/NC(=O)C(O)c2ccccc2)c(O)c1 (stereo not drawn) 45.4%
Cc1ccnn1CCC(=O)N1CCCC(Nc2ccc(F)c(F)c2)C1 (stereo not drawn) 21.6%
COC(=O)/C=C\C(=O)Nc1cccc([N+](=O)[O-])c1 28.4%
COc1c(C)cc(C(=O)C2CCCN(C(=O)CCc3scnc3C)C2)cc1C (stereo not drawn) 27.3%
Cc1ccc(Oc2c(C(N)=O)cc([N+](=O)[O-])cc2[N+](=O)[O-])cc1 -11.8%
Cc1ccc(-c2nnc(Sc3nc4ccccc4o3)c3ccccc23)cc1 -46.1%
O=C(CSc1nc2scc(-c3ccccc3)c2c(=O)[nH]1)Nc1ccccc1 32.9%
O=C(Nc1ccc(F)cc1)c1nn(-c2ccccc2)c(=O)cc1Cl -30.5%
CC(C)N1C(=O)/C(=C/c2nc3ccccc3c(=O)n2-c2ccccc2)c2ccccc21 43.6%
CCC1CCCCN1S(=O)(=O)c1ccc(NC(=O)c2ccncc2)cc1 (stereo not drawn) 9.7%
Cc1ccc2oc(/N=C(\N)NC(=O)C(C)(C)C)nc2c1 40.4%
CSc1cccc(NS(=O)(=O)c2ccc3c(c2)CCN3C(C)=O)c1 25%
COc1cc(-c2cc(C(=O)Nc3ccc(N4CCOCC4)cc3)c3ccccc3n2)cc(OC)c1OC 21.8%
Cc1cccc(N2CCN(C(=O)C3CCN(c4ncnc5c4nc4n5CCCCC4)CC3)CC2C)c1 (stereo not drawn) 33.7%
O=C(CCl)Nc1cc(-c2ccccc2)nn1-c1ccccc1 -25.8%
Cc1cc(C(=O)Nc2c(C)nn(Cc3c(Cl)cccc3Cl)c2C)no1 -34.2%
Cc1cc(-c2n[nH]c(=S)n2/N=C/C(Cl)=C/c2ccccc2)n[nH]1 -31.5%
C/C(=N\NC(=O)c1ccc(Cl)c(Cl)c1)c1ccc(Br)s1 40.4%
O=C(NC(=S)N1CCN(c2ccc(F)cc2)CC1)c1cccs1 11.7%
CCOc1ccccc1N1CCN(C(=O)c2cc(-c3cc(OC)ccc3OC)nc3ccccc23)CC1 1.3%
O=C(N/N=C/c1ccc[nH]1)c1cc(-c2ccc(Cl)cc2)nc2ccccc12 3.4%
Cc1cc(NC(=O)c2ccc(C)s2)n(-c2nc3ccccc3[nH]2)n1 31.1%
O=[N+]([O-])c1cc(Cl)cc(/C=N/NC(=S)Nc2cc(S(=O)(=O)N3CCOCC3)ccc2Cl)c1O 49.1%
COc1ccc(-c2cc(C)no2)cc1S(=O)(=O)N1CCN(c2ccccc2F)CC1 49.7%
CCOc1cc(S(=O)(=O)NCc2ccncc2)ccc1Cl 48.8%
CCc1cccc(NC(=O)C2CCCN(S(=O)(=O)c3cccs3)C2)c1 (stereo not drawn) 18.2%
Cc1ccc(C(=O)Nc2sc3c(c2C(=O)O)CCCC3)o1 -42.9%
CCCc1nc(SCC(=O)Nc2nnc(SCC)s2)c2c(=O)n(C)c(=O)n(C)c2n1 33.2%
COc1ccc2nc(N3CCCCC3)c(/C=C3\SC(=S)NC3=O)cc2c1 43.6%
O=C(c1cc2nc(-c3ccc(F)cc3)cc(C(F)(F)F)n2n1)N1CCCCC1c1cccnc1 (stereo not drawn) 34.3%
O=C(Cc1ccc(Br)cc1)Nc1ncc([N+](=O)[O-])s1 23.8%

inhibition, active:
Nc1nc(N)c2cc(Sc3ccc4ccccc4c3)ccc2n1 51.9%
COc1cccc(Nc2nc(NCCO)c3ccccc3n2)c1 69.6%
O=C(CCl)c1cc2c3c(c1)CC(=O)N3CCC2 90.7%
CCN1/C(=C\c2ccc3ccccc3[n+]2CC)Sc2cc(C)ccc21 55.6%
C/C(=N\NC(=O)c1nnn(-c2nonc2N)c1-c1ccccc1)c1ccccc1O 93.1%
O=C(c1cc(COc2cccc3cnccc23)on1)N1CCC(c2ccccc2Cl)C1 (stereo not drawn) 72.7%
C(=N\Nc1nc(-c2ccccn2)nc2ccccc12)/c1ccccc1 78.9%
CCc1ccc(N(CC)c2ncnc3nc[nH]c23)cc1 82.5%
Cc1ccc(N=Cc2cc(Cc3ccccc3Cl)cc([N+](=O)[O-])c2O)c(O)c1 70.8%
C=CS(=O)(=O)c1ccc(Oc2ccc(S(=O)(=O)C=C)cc2)cc1 103%
CC(C)CC[n+]1ccccc1/C=C/c1ccc(N(C)C)cc1 74.3%
COC(=O)c1sc(NC(=O)c2cc(-c3ccccc3)nc3ccccc23)c(C#N)c1C 75.2%
COc1ccc(-c2cn[nH]c2-c2ccc(OC)cc2O)cc1 69.2%
COc1cccc(N=Nc2c(N)[nH]n3c(=O)cc(-c4ccccc4)nc23)c1 75.4%
COc1ccc(C)cc1NC(=O)CSc1ccc(-c2ccccn2)nn1 82.9%
O=[N+]([O-])c1ccc(O)c(-c2cc(C(F)(F)F)nc(-c3ccccc3)n2)c1 93.6%
c1csc(CCNc2ncnc3sc4c(c23)CCC4)c1 62.9%
C=C1C(=O)[C@@]23[C@H](O)C[C@@H]4C(C)(C)CC[C@H](O)[C@@]4(C)[C@@H]2CC[C@@H]1[C@H]3O 68.9%
O=C(Nc1nnc(-c2cccs2)o1)c1cccc(C(F)(F)F)c1 100%
C/C(=N\NC(=O)c1nnn(-c2nonc2N)c1CN(C)c1ccccc1)c1ccccc1O 92.8%
O=C(N/N=C1/C(=O)c2cccc3cccc1c23)c1ccc(Cl)cc1 81%
Cc1ccc(C)c(-n2c3nc(=O)[nH]c(=O)c-3cc3cc([N+](=O)[O-])ccc32)c1 58.5%
N#CC(C#N)=C(Nc1ccc(F)cc1)SCc1cccc(Br)c1 54.7%
